What all share (assay): NCI-60 one-dose screen, 48 h (100 = growth as untreated, 0 = no growth, -100 = all killed)
Details in all cases: 10 µM unless noted

The test system of experiment [1] is HCT-15 colon.
Experiment [2] has as its system HT29 colon.
For experiment [3], the system named is SNB-19 CNS.
Experiment [4] deals with U251 CNS.
In experiment [5] the test system is PC-3 prostate.
Experiment [6] relates to SK-MEL-5 melanoma.
In experiment [7] the test system is LOX IMVI melanoma.
The subject of experiment [8] is SK-MEL-28 melanoma.
The subject of experiment [9] is UACC-62 melanoma.

The structures appear in SMILES notation. The panel holds about 83,000 compounds, 20% with a hit somewhere; the sample as a whole holds those more often.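 Note: values are percent growth. 100 is the growth of untreated cells, values between 100 and 0 indicate rising inhibition; between -100 and 0 indicates cell death.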 Values without a mark were called inactive. Activity calls are given as the source filed them. How the source made its calls: active means growth percent below 10; inactive means the rest.

With `CCNC(=NCCCN(C)C)N/C(N)=N/c1nc2ccccc2s1`, the growth was 77.4% in experiment [1]; 69.9% in experiment [2]; 90.1% in experiment [3]; 79.3% in [4]; 80.3% in experiment [5]; 93.4% in [6]. Also, the results for the growth in [7] and in experiment [8] were 73.5% and 93.1%, respectively.

`O=C(/C=C/c1cn(-c2ccccc2)nc1-c1ccc(Cl)cc1)c1cc2ccccc2oc1=O`: the growth in [1] was 58.9%; in [2] it was 62.1%; in experiment [3] it was 54.3%; in experiment [4] it was 35.1%; in experiment [5], 53.3%; in experiment [6] it was 72%. For the same compound, the figures for the growth in [9], in [7] and in experiment [8] were 52.7%, 37.3% and 93%, respectively.

Consider `O=C1[C@H]2Cc3c([nH]c4ccccc34)[C@@H](c3ccc(Cl)cc3)N2C(=O)CN1C1CCN(Cc2c(Cl)cccc2Cl)CC1`, for which the growth was 54.5% in experiment [1]; 81.8% in experiment [2]; 91.2% in [4]; 70.8% in experiment [5]; 90.1% in experiment [6]; 81.8% in experiment [9]. The growth in [7] is -89% (active); in [8], 103%.

Turning to `O=C(Nc1ccccc1)Nc1nc2ccc([N+](=O)[O-])cc2s1`, the growth in experiment [1] was 8.64% (active); in experiment [2], 9.17% (active); in [3], 13.9%; in [4], 6.41% (active); in [5], 4% (active); in [6] it was -46.5% (active). In experiment [8], the growth was 20.2%.

For the compound `Cc1nn(-c2ccc(Cl)cc2)c(C)c1N=Nc1ccc2oc(=O)ccc2c1`, the growth is 81.4% in experiment [1]; 94.5% in experiment [2]; 97.3% in [3]; 82.8% in [4]; 80.3% in experiment [5]; 84.3% in experiment [6]. For the same compound, the growth in experiment [7] is 69.6%; in [8], 82.5%.

As for `O=C(/C=C1\C=CN(CCCCF)c2ccccc21)n1ccc2ccccc21`, the growth is 102% in experiment [1]; 107% in [2]; 105% in [3]; 105% in experiment [4]; 103% in experiment [5]; 98.8% in experiment [6]. Moreover, in [7], the growth was 106%.

As for `COc1cc(/C=N/n2cnc3oc(-c4ccccc4)cc3c2=N)cc(CN2CCOCC2)c1O`, the growth in experiment [1] was 27.9%; in experiment [2], 60.3%; in [3] it was 101%; in experiment [4] it was 53.7%; in [5] it was 64.6%; in [6], 62.3%. The growth is 62.5% in experiment [9], 8.3% (active) in experiment [7] and 78.3% in [8].

As for `COc1ccc(-c2nnc(SCc3ccc(O)c4ncccc34)o2)cc1`, the growth in [1] was 10.1%; in experiment [2] it was 89.1%; in experiment [4], 20%; in [5], 26.2%; in experiment [6], 9.31% (active); in experiment [9] it was 42.8%. The growth in experiment [7] is 19.7%; in experiment [8], 41.7%.

For `Oc1ccc(CSc2nnc(-c3ccc(Br)cc3)n2-c2ccccc2)c2cccnc12`, the growth was 15.7% in [1]; 89.6% in [2]; 17.8% in experiment [3]; 7.75% (active) in [4]; 29.5% in experiment [5]; 12% in experiment [6]. In addition, the growth in [9] is 0.404% (active); in [7], 36.2%; in experiment [8], 40.9%.

With `O=C(Nc1ccc(Cl)cc1)Nc1nc2ccc([N+](=O)[O-])cc2s1`, the growth was -42.7% (active) in experiment [1]; 1.88% (active) in experiment [2]; 11.5% in [3]; -11% (active) in experiment [4]; -7.8% (active) in experiment [5]; -83.7% (active) in experiment [6]. In addition, the growth in experiment [9] is -30.2% (active); in experiment [8], -12.3% (active).

Turning to `O=C(CCCCCCN1CC(=O)N2[C@@H](c3cccc(Br)c3)c3[nH]c4ccccc4c3C[C@H]2C1=O)NO`, the growth in experiment [1] was 68.7%; in [2], 14.8%; in experiment [4] it was 25%; in experiment [5], 32.8%; in experiment [6], 15.2%; in experiment [9], 1.57% (active). Moreover, the growth was -59.8% (active) in experiment [7] and 26.6% in experiment [8].

In the case of `CN(c1ccc(Br)cc1)S(=O)(=O)c1ccc(-c2cnc(C3CC3)o2)cc1`, the growth is 17.7% in experiment [1]; 11% in [2]; 37.3% in [3]; 22.7% in experiment [4]; 22.4% in [5]; 30% in experiment [6]. For the same compound, the growth is 28.5% in [9] and 58.1% in experiment [8].

`Oc1ccc(CSc2nnc(-c3ccccc3)o2)c2cccnc12`: the growth in experiment [1] was 10.6%; in [2], 88.8%; in [4], 10.9%; in experiment [5], 21.8%; in experiment [6], 6.95% (active); in experiment [9] it was 5.32% (active). In addition, the results for the growth in experiment [7] and in experiment [8] were 5.66% (active) and 21.7%, respectively.

For `O=C(/C=C1\C=CN(CCCCO)c2ccccc21)n1ccc2ccccc21`, the growth is 107% in [1]; 109% in experiment [2]; 94.8% in experiment [3]; 102% in experiment [4]; 107% in experiment [5]; 98.1% in experiment [6]. The growth was 87.6% in [9], 114% in experiment [7] and 108% in experiment [8].

Turning to `Oc1ccccc1-c1nnc(SCc2ccc(O)c3ncccc23)o1`, the growth in [1] is 16.3%; in [2] it was 102%; in experiment [3], 29.1%; in [4], 23.6%; in experiment [5], 19.2%; in experiment [6], -4.08% (active). Also, the growth in experiment [9] was 30.2%; in [7] it was 39.1%; in experiment [8] it was 51.2%.

(Values after PubChem BioAssay (NCI).)
